Test results as given in PubChem BioAssay (NCI).
Compounds without any hit were thinned out: in the full panel of roughly 83,000, 20% have a hit.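 Testing used 96-well plates and a 48-hour single-concentration exposure. Example: -40 means 40% of the starting cells died.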 A number with no mark means an inactive call. Calls of active or inactive are those of the source. Rule for the calls: active = growth percent below 10; inactive = the rest.

Assays:
Experiment in all cases: NCI-60 one-dose screen, 48 h (100 = growth as untreated, 0 = no growth, -100 = all killed)
SR leukemia = conditions: 10 µM unless noted
RPMI-8226 leukemia = conditions: 10 µM unless noted
OVCAR-8 ovarian = conditions: 10 µM unless noted
OVCAR-5 ovarian = conditions: 10 µM unless noted
OVCAR-4 ovarian = conditions: 10 µM unless noted
SK-OV-3 ovarian = conditions: 10 µM unless noted
IGROV1 ovarian = conditions: 10 µM unless noted
OVCAR-3 ovarian = conditions: 10 µM unless noted
NCI/ADR-RES ovarian = conditions: 10 µM unless noted
T-47D breast = conditions: 10 µM unless noted
BT-549 breast = conditions: 10 µM unless noted
MDA-MB-435 melanoma = conditions: 10 µM unless noted
SW-620 colon = conditions: 10 µM unless noted
MCF7 breast = conditions: 10 µM unless noted
HCT-116 colon = conditions: 10 µM unless noted
HCC-2998 colon = conditions: 10 µM
KM12 colon = conditions: 10 µM unless noted

Row | SMILES | growth (SR leukemia) | growth (RPMI-8226 leukemia) | growth (OVCAR-8 ovarian) | growth (OVCAR-5 ovarian) | growth (OVCAR-4 ovarian) | growth (SK-OV-3 ovarian) | growth (IGROV1 ovarian) | growth (OVCAR-3 ovarian) | growth (NCI/ADR-RES ovarian) | growth (T-47D breast) | growth (BT-549 breast) | growth (MDA-MB-435 melanoma) | growth (SW-620 colon) | growth (MCF7 breast) | growth (HCT-116 colon) | growth (HCC-2998 colon) | growth (KM12 colon)
1 | NC[C@@](O)(c1ccc(Cl)cc1)c1ccc(-c2cn[nH]c2)cc1 | 0.545% (active) | 19.1% | 29.1% | 18.8% | 16.9% | 20% | -18% (active) | 52.4% | 40.9% | -57.9% (active) | 14.6% | 12.2% | 7.7% (active) | -22.2% (active) | 0.471% (active) | 12.7% | 16.6%
2 | Cn1cnc(-c2cc3nccc(Oc4ccc(NC(=S)NC(=O)Cc5ccccc5)cc4F)c3s2)c1 | 69.3% | 54.9% | 75.9% | 111% | 86.7% | 82.6% | 95.4% | 80.5% | 96% | 65.8% | 77.3% | 93.2% | 76.7% | 79.5% | 78.8% | 104% | 21.8%
3 | C[C@H](NC(=O)c1c(N)nn2cccnc12)c1cc2cccc(C#Cc3cnn(C)c3)c2c(=O)n1-c1ccccc1 | 3.42% (active) | 4.95% (active) | 28.1% | 45.1% | 31.1% | -1.83% (active) | -22.7% (active) | 19.9% | 31.1% | -22.3% (active) | 2.12% (active) | 30.9% | 13.4% | 5.42% (active) | 1.33% (active) | – | -14% (active)
4 | C[C@@H]1COCCN1c1cc(C2([S@](C)(=N)=O)CC2)nc(-c2ccnc3[nH]ccc23)n1 | 7.14% (active) | 32.4% | 30.7% | 34.5% | 30.3% | 4.16% (active) | 17.7% | 31.7% | 80.4% | 21.4% | 27.2% | 31% | 43.7% | 14.4% | 35.5% | – | 21.4%
5 | O=C(c1ccc(F)c(F)c1Nc1ccc(I)cc1F)N1CC(O)([C@@H]2CCCCN2)C1 | -15.2% (active) | 26.7% | 47.9% | 7.14% (active) | 27.8% | 29.2% | 2.25% (active) | 58.7% | 39.7% | 11.8% | 47.1% | 21% | 17.5% | 14.1% | 5.24% (active) | -51.9% (active) | 12.1%
6 | Cc1nc(NC(=O)N2CCC[C@H]2C(N)=O)sc1-c1ccnc(C(C)(C)C(F)(F)F)c1 | 26.2% | 48.7% | 48.5% | 36.5% | 72% | -25.6% (active) | -23.5% (active) | 39.1% | 60.8% | -34.7% (active) | 50.2% | 49.3% | 41.7% | 13.9% | 26.4% | 48.6% | 57.6%
7 | CC#CC(=O)N1CCC[C@H]1c1nc(-c2ccc(C(=O)Nc3ccccn3)cc2)c2c(N)nccn12 | 68.3% | 79.7% | 77.8% | 78.5% | 99.5% | -0.746% (active) | 64.8% | 86.5% | 94.3% | 58.1% | 84.5% | 91.5% | 112% | 77.5% | 83.7% | – | 91.8%
8 | Cc1ccc(F)c(NC(=O)Nc2ccc(-c3cccc4[nH]nc(N)c34)cc2)c1 | 4.39% (active) | 9.63% (active) | 9.41% (active) | 21.4% | 21.1% | 52.1% | 10.1% | 33.2% | 26% | 1.25% (active) | 29.2% | 16.8% | 14.9% | 2.81% (active) | 6.9% (active) | -6.88% (active) | 2.63% (active)
9 | CO[C@@H](C)Cn1c(=O)n(C)c2cnc3ccc(-c4cncc(C(C)(C)O)c4)cc3c21 | -2.77% (active) | -16.8% (active) | -13% (active) | 5.28% (active) | -14.6% (active) | -36.5% (active) | -25.7% (active) | 8.39% (active) | -1.12% (active) | -21.9% (active) | -6.62% (active) | 0.636% (active) | 9.31% (active) | 6.25% (active) | 3.72% (active) | – | 5.54% (active)
10 | CCNC(=O)C#Cc1ccc2c(C(=Nc3ccc(CN(C)C)cc3)c3ccccc3)c(O)[nH]c2c1 | -13.6% (active) | 30% | 48.3% | 5.7% (active) | 51.9% | 10.8% | 5.41% (active) | 51% | 54.3% | 62.3% | 52.8% | 14.7% | 0.412% (active) | 33.1% | -16.2% (active) | -17.3% (active) | 6.13% (active)
11 | CNC(=O)c1c(C)oc2cc(Oc3ncnc4cc(OC)c(OC)cc34)ccc12 | 85.7% | 105% | 85.3% | 95.3% | 78.3% | 92.3% | 95.2% | 89.2% | 95.1% | 94% | 73.6% | 114% | 104% | 97.6% | 93.7% | – | 102%
12 | CCCCCCCC12Cc3ccccc3C1=Nc1c(c3ccccc3n1C)C2=O (stereo unspecified) | 82.6% | 91.8% | 85.2% | 86.5% | 97.4% | 81.6% | 69.5% | 92.9% | 94.2% | 72.4% | 108% | 105% | 97% | 80.2% | 73.9% | 96.3% | 94.2%
13 | CS(=O)(=O)N1CCc2c(-c3cnc(N)nc3)nc(N3CCOCC3)nc21 | 6.13% (active) | 18.1% | 6.31% (active) | 4.76% (active) | -5.74% (active) | -40.6% (active) | -38.1% (active) | 9.64% (active) | 12.9% | -37.2% (active) | -7.63% (active) | 2.21% (active) | 24.3% | 6.89% (active) | 20.4% | – | 8.03% (active)
14 | COc1ccc(Br)cc1NC(=O)Nc1cccc2c1ccn2Cc1ccnc(N)c1 | 7.97% (active) | 15.2% | 21.2% | 47.8% | 38.8% | 26.7% | 36.3% | 67.4% | 31.1% | 6.9% (active) | 51.1% | 11.1% | 19.4% | 16.5% | 16.8% | – | 10.3%
15 | ClCc1ccc(-c2ccc(Cn3cnc4nc(Cl)nc(Cl)c43)cc2)cc1 | -37.1% (active) | -55.8% (active) | -72.1% (active) | -11.1% (active) | 46.6% | 72.5% | 21% | -77.6% (active) | 24.8% | -10.5% (active) | -44.8% (active) | -19.5% (active) | -46.8% (active) | -42.4% (active) | -72.4% (active) | – | -63% (active)
16 | C=CC(=O)Nc1cc2c(Nc3ccc(F)c(Cl)c3)ncnc2cc1OCCCN1CCOCC1 | -8.22% (active) | -9.72% (active) | -17.6% (active) | 35.6% | 8.1% (active) | -16.3% (active) | -67.5% (active) | 14.7% | 13.8% | -0.739% (active) | -10.8% (active) | 23.6% | -53.5% (active) | 13.7% | -70.8% (active) | – | 19.1%
17 | c1cn2cc(-c3ccc4cn[nH]c4c3)nc(Nc3ccc(N4CCOCC4)cc3)c2n1 | 50% | 63.4% | 20% | 64.2% | 3.99% (active) | 21% | 58.7% | 71.9% | 39.2% | 49.2% | 66.2% | 76.8% | 69.2% | 66.2% | 52.4% | – | 20.5%
18 | Cn1cc(-c2ncnc3ccc(-c4cnc(Cl)c(NS(C)(=O)=O)c4)cc23)c2ccccc21 | 15.9% | 14.5% | 31% | 12.8% | 15.4% | -18.1% (active) | -24.3% (active) | 21.1% | 20.6% | -23.9% (active) | 4.5% (active) | 7.19% (active) | 21.3% | 7.57% (active) | 20.3% | 17.7% | 25.3%
